Hits are enriched below; roughly 3.1% of the tested compounds scored in any of these assays.
NadD inh – blocks S. aureus nicotinate mononucleotide adenylyltransferase; 360,000 compounds, 0.78% hits; purified NadD enzyme, colorimetric absorbance read-out; inhibition, % at 20 µM; in the data active = inhibition above about 26%
Calb FLC – C. albicans growth modulation with fluconazole; growth inhibition, % (test concentration not listed); C. albicans CaCi-2 (fluconazole-resistant clinical isolate) + fluconazole, Alamar Blue growth, 48 h; 300,000 compounds, 0.57% hits;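 active = growth inhibition above about 58% in most replicates, limit read from the data, passing the limit was not always enough; inconclusive = exactly half the replicates above a set limit; inactive = most replicates below a set limit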;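 note: all wells also contain fluconazole at 8 µg/ml as a sub-toxic cotreatment; 0% = median of DMSO wells and 100% = median of geldanamycin control wells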
FAS-TE inh – FAS thioesterase (human) inhibition; P49327; recombinant FAS-TE, OMFH fluorogenic substrate, fluorescence endpoint; inhibition, % at 15 µM; 360,000 compounds, 0.67% hits; AID 602261;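 active = compounds whose normalised, plate-corrected inhibition of enzyme fluorescence in the single-dose primary screen is 50% or more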;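 note: 0% = DMSO with enzyme and 100% = substrate without enzyme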
ATG4B inhibitor – blocks human ATG4B protease cleavage of LC3 substrate; 340,000 compounds, 0.51% hits; Q9Y4P1; ATG4B cleavage of LC3-PLA2, NBD-HPC fluorescence, 1 h; inhibition, % at 8.33 µM; in the data active = inhibition above about 40%
SUMO Mot1 rescue – blocks SUMOylation pathway, rescuing yeast Mot1-301 growth; S. cerevisiae Mot1-301 growth rescue, ATP luminescence, 38.5C; percent above DMSO median, 100 means doubled; 320,000 compounds, 1% hits; growth rescue, % at 18.8 µM; AID 2716;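 active = every valid replicate shows activation above 250% relative to neutral control wells; inactive = the rest, any valid replicate at or below 250%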;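 note: OY570 slx delta 5 strain wells were the positive control but not used for scaling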
Yeast Mot1 SUMO – inhibits SUMO pathway, affecting Mot1-301 yeast growth | shares compounds with SUMO Mot1 rescue | S. cerevisiae Mot1-301 galactose growth, ATP luminescence, 24 h; -100 = growth of slx-deleted rescue strain | growth activity, percent, % at 42 µM | 2,300 tested, under 10 active | AID 493004;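 active = Signal drops as the depositor expects, and the fitted half-maximal dose is no more than ten times the top valid tested dose; inconclusive = Poor fit, or a flat curve whose signal drops by 30% to 70%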;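 note: more negative values mean stronger growth rescue toward the control strain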
* = called active by the depositor; i = inactive; ? = inconclusive; / = no result shown; + = active, no number.

SMILES	NadD inh	Calb FLC	FAS-TE inh	ATG4B inhibitor	SUMO Mot1 rescue	Yeast Mot1 SUMO
CCOC(=O)C1=Nc2ccccc2C1=[N+]=[N-]	-1	-2	-29	3	366*	-1
CC(=O)NN1C(=O)/C(=C/c2ccc(C(C)C)cc2)SC1=S	-7	3	-7	-6	17	/
CC1Cc2ccccc2N1Cc1cccc([N+](=O)[O-])c1 (configuration not stated)	-3	0	26	3	7	/
CCCCCCNc1c(C(=O)OCC)c(=O)[nH]c2ccccc12	-1	13	-2	-3	778*	0
CN(C)P(=O)(Nc1cccc2ccccc12)Nc1cccc2ccccc12	5	/	1	-7	-3	/
COc1ccc2c(c1)[C@H]1[C@H](CO2)[C@H](c2ccccc2)[C@]2(C)C(=O)Nc3cc(OC)c(OC)cc3C(=O)N12	-11	/	36	-8	18	/
O=C1CN(C(=O)c2ccccc2F)C(c2ccccc2)c2cc(Cl)ccc2N1 (configuration not stated)	-5	12	0	-9	603*	0
Cc1ccccc1-c1nnc(CN2CCC(C)CC2)o1	-1	0	-5	0	403*	0
CC(C)Oc1ccc(CCNC(=O)CC2C(=O)NCCN2C)cc1 (configuration not stated)	-2	-8	-8	9	1	/
O=C(NCc1nc(-c2ccccc2)no1)c1cccs1	-6	-6	-1	0	499*	-1
CCCC(C(=O)NC(C)(C)C)N(CC1CCCO1)C(=O)CNS(=O)(=O)c1ccc(F)cc1 (configuration not stated)	0	3	-4	-2	-8	/
Cc1ccc(C)n1-c1ccc(N(C)C)cc1	-2	1	2	2	+	0
COC(=O)[C@]12CCCCC=C1N(Cc1ccco1)C(=O)[C@H](CC(=O)NCc1ccccc1)C2	7	/	-3	/	/	/
CC(=O)N1CCN(CC(O)COc2ccc(OCc3ccccc3)cc2)CC1 (configuration not stated)	5	8	-1	-4	402*	0
O=S(=O)(c1ccc(F)c(F)c1)N1CCN(CCc2ccccc2)CC1	0	6	10	2	-25	/
O=C1/C(=C/c2ccccn2)SC(=S)N1c1ccc(O)cc1	0	61	-2	-6	-5	/
CCCc1ccc(C2=Nn3c(nnc3C(C)C)SC2)cc1	-4	8	-4	-11	9	/
Nc1nc(SCc2ccccc2Cl)nc2nc3c(cc12)CCCC3	4	10	0	23	-2	/
Cc1ccc(NC(=O)CN2C(=O)S/C(=C/c3ccc(-c4cccc(C(=O)O)c4)o3)C2=O)cc1	21	/	2	4	/	/
Cc1ccc(NS(=O)(=O)c2csc(C(N)=O)c2)cc1C	-7	-2	1	5	369*	-1
N/C(=N\N=C\c1ccc(O)cc1)c1nonc1N	-6	-7	3	5	488*	-1
O=c1cc(O)c2sc(Nc3ccc(F)c(Cl)c3)nc2[nH]1	12	0	2	11	-18	/
CC1(C)Cc2c(c(N3CCCC3)nc3sc4c(N5CCN(CCO)CC5)ncnc4c23)CO1	-2	/	2	0	707*	0
Cc1cccc(COc2ccc(S(=O)(=O)N3CCOCC3)cc2[N+](=O)[O-])c1	-5	/	20	-18	/	/
CCCn1c(N)cc(=O)n(CCC)c1=O	1	-14	-5	-2	792*	0
SMILES	NadD inh	Calb FLC	FAS-TE inh	ATG4B inhibitor	SUMO Mot1 rescue	Yeast Mot1 SUMO
Cc1c(C)c2c(c(C)c1O)CCC(C)(C(=O)O)O2 (configuration not stated)	-2	/	-4	9	548*	0
CCN(CC)c1ncnc2ccc(Br)cc12	3	3	-9	1	410*	0
Cc1c(C(=O)NCc2cccc([N+](=O)[O-])c2)sc(=O)n1Cc1ccccc1F	-1	/	28	/	/	/
COc1ccccc1NC(=O)C1CCN(S(C)(=O)=O)CC1	1	-5	-7	-2	4	/
CCCN1CCN(CCCNC(=O)CCn2nc(-c3ccccc3)ccc2=O)CC1	-2	1	-5	-8	565*	0
Cc1ccc(S(=O)(=O)N2CCOCC2)cc1NC(=O)COC(=O)CNC(=O)c1ccccc1	-3	-16	-8	2	532*	0
Cc1cccc(NC(=O)CSCC(=O)N2CCCc3ccccc32)c1	-7	2	-2	2	503*	0
O=C(CCNC(=O)c1ccc(Br)cc1)NCc1ccccc1F	-5	/	4	-1	812*	-1
NC(=O)CC(NC(=O)Cc1ccc(Br)cc1)c1ccc(N2CCC(Cc3ccccc3)CC2)c([N+](=O)[O-])c1 (configuration not stated)	6	-10	-15	8	-2	/
C=CCCC(=O)N1C[C@H]2CON(C)[C@H]2C[C@H]1c1cccc(N2CCOCC2)c1	2	/	-5	/	/	/
C/C(=N\N(c1ccccc1)c1ccccc1)c1ccco1	-3	7	20	-31	187	/
CCC(C)CCCCNC1=NCCS1 (configuration not stated)	-7	-3	-110	-9	-11	/
O=C(CCCSc1ccc(Cl)cc1)Nc1ccccc1O	-12	-2	10	-17	5	/
O=Cc1ccccc1OCCN1CCCC1=O	1	-6	-4	-1	734*	1
CCc1ccc2nc(-c3cccc(C)c3)nc(SCC(=O)NCC3CCCO3)c2c1 (configuration not stated)	2	4	-8	-6	404*	0
Nc1ccc(NC(=O)c2ccco2)c(Cl)c1	9	0	-11	5	439*	0
Cc1ccccc1C(=O)NNC(=O)/C=C\C(=O)O	-4	-5	-2	-3	792*	0
CC(C)NC(=O)c1ccccc1-c1ccccc1	-1	25	-10	5	468*	1
Cc1ccc(-c2nn(-c3ccccc3)cc2CC(=S)N2CCOCC2)cc1	2	-8	28	-1	8	/
CS(=O)(=O)N1N=C(c2cccs2)CC1c1ccccc1F (configuration not stated)	-4	-3	-2	-9	-10	/
CCOC(=O)/C(C#N)=C\c1ccc(CC)s1	-5	-2	0	2	+	0
CCOC(=O)c1cccc(NC(=O)C2CCCN(S(=O)(=O)c3c(C)n[nH]c3C)C2)c1 (configuration not stated)	-4	-13	0	-12	458*	1
C[C@H]1CN=C(N(C)C)N1CCC1CCCCC1	-7	/	-9	-16	126	/
